Shown are actives, neighbours in structure and some others; about 3.7% of the full set was active somewhere.
tim23-1 inh = tim23-1 yeast growth inhibition. S. cerevisiae tim23-1 growth, BacTiter-Glo luminescence, 24 h. inhibition, % at 20 µM. actives 1.3% (n = 330,000);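 active = growth inhibition of the mutant yeast at or above 50%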;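 note: temperature-sensitive mutant grown at 25 °C; plate controls were DMSO-treated mutant yeast for no effect and medium wells lacking yeast for full effect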
tim10-1 inh = tim10-1 yeast growth inhibition; S. cerevisiae tim10-1 ts strain growth, BacTiter-Glo, 24 h; inhibition, % at 20 µM; actives 2.2% (n = 330,000);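 active = inhibition of at least 40%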;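 note: mutant grown at 25 °C; 0% = DMSO wells with yeast and 100% = wells holding no yeast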
PfHsp90 yeast 2 = reduces growth (ATP signal) of yeast expressing P. falciparum Hsp90. AID 504621. actives 0.32% (n = 310,000). S. cerevisiae expressing PfHsp90, BacTiter-Glo ATP, 48 h; yeast lacking PDR1 and PDR3 efflux regulators. inhibition, % at 9.4 µM;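 active = every replicate shows inhibition above about 80%, whatever the replicate mean, limit read from the data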;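 note: 0% = DMSO neutral controls and 100% = 20 µM radicicol positive controls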
Rce1 inh = yeast Ras-converting enzyme inhibition | Q03530 | yeast membranes, quenched prenylated peptide cleavage fluorescence | calls only | actives 0.27% (n = 290,000) | AID 2563;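 active = fall in fluorescence gain of 50% or more versus controls, with final raw signal at or below 3038400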;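 note: plate controls were neutral control wells for no effect and wells lacking membranes for full effect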
Target sequence (Q03530 whole entry, looked up): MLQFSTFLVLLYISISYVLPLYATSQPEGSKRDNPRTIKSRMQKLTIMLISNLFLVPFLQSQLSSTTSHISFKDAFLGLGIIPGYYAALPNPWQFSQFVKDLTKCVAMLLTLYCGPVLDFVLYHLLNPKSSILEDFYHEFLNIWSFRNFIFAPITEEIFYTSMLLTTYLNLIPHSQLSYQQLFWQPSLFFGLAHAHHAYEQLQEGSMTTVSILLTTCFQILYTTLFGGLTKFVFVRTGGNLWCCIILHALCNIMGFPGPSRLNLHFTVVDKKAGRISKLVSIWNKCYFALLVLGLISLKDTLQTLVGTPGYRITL
TIM10 inh = inhibits growth of TIM10 yeast strain. S. cerevisiae TIM10 strain growth, BacTiter-Glo luminescence, 24 h. inhibition, % at 10 µM. actives 1.4% (n = 330,000). AID 463195;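 active = inhibition of 40% or more at the single tested concentration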;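 note: wild-type TIM10 isogenic control strain grown at permissive 25 °C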
tim10-1 conf = confirmation of tim10-1 mutant yeast growth inhibitors. actives 56% (n = 7,400). S. cerevisiae tim10-1 ts strain growth, BacTiter-Glo, 24 h. shares compounds with tim10-1 inh. AID 463213. inhibition, % at 20 µM;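 active = inhibition of yeast growth at or above a set limit in either of two repeat tests at 20 µM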;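 note: tim10-1 mutant grown at permissive 25 °C to find synthetic lethal compounds; 0% = DMSO yeast wells and 100% = medium wells without yeast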
Starred values were filed as active, the others as inactive.

What do the screens show for `N/C(=N\OC(=O)c1cccc([N+](=O)[O-])c1)c1ccccn1`?
tim23-1 inh: 23.5; tim10-1 inh: 41.6*; PfHsp90 yeast 2: 10.4; Rce1 inh: inactive; TIM10 inh: 30.9; tim10-1 conf: 11.9

How did O=C(O)c1ccc(-c2ccc(Cl)cc2Cl)o1 do in these assays?
tim23-1 inh: 20.1; tim10-1 inh: -2.5; Rce1 inh: inactive; TIM10 inh: 7.7

How did COc1ccc2c(COC(=O)CNC(=O)C34CC5CC(CC(C5)C3)C4)cc(=O)oc2c1 do in these assays?
tim23-1 inh: 28.7; tim10-1 inh: 42.0*; PfHsp90 yeast 2: 16.9; Rce1 inh: inactive; TIM10 inh: 19.1; tim10-1 conf: 27.4

Results for N#CC1=C(SCC(=O)c2ccc(Cl)cc2)NC2=C(C(=O)CCC2)C1c1ccco1 (configuration not stated) ?
tim23-1 inh: 25.4; tim10-1 inh: 46.0*; PfHsp90 yeast 2: -2.4; Rce1 inh: inactive; TIM10 inh: 30.6; tim10-1 conf: 22.7

What do the screens show for `N#CC1=C(N)Oc2cc3c(cc2C1c1ccc(Cl)cc1)OCO3` (configuration not stated)?
tim23-1 inh: 29.2; tim10-1 inh: 43.5*; PfHsp90 yeast 2: 18.1; Rce1 inh: inactive; TIM10 inh: -11.1; tim10-1 conf: -10.8

What do the screens show for `O=C1C(=O)N(c2nccs2)C(c2ccccc2F)/C1=C(\O)c1ccc2c(c1)OCCO2` (configuration not stated)?
tim23-1 inh: 0.8; tim10-1 inh: 7.0; PfHsp90 yeast 2: 10.1; Rce1 inh: inactive; TIM10 inh: 4.1

Results for N/C(=N\OC(=O)c1ccc(F)cc1)c1cccc([N+](=O)[O-])c1 ?
tim23-1 inh: 28.1; tim10-1 inh: 47.9*; PfHsp90 yeast 2: -7.8; Rce1 inh: inactive; TIM10 inh: 25.3; tim10-1 conf: 63.0*

Results for Cc1nc2ccc(NS(=O)(=O)c3ccc(C)c(C)c3)cc2s1 ?
tim23-1 inh: 33.1; tim10-1 inh: 42.2*; PfHsp90 yeast 2: -21.2; Rce1 inh: inactive; TIM10 inh: 27.7; tim10-1 conf: 11.6

Results for COc1ccc(Cn2nnnc2CN2CCC(c3nc4ccccc4s3)CC2)cc1 ?
tim23-1 inh: 9.8; tim10-1 inh: 40.8*; PfHsp90 yeast 2: -10.6; Rce1 inh: inactive; TIM10 inh: 29.8; tim10-1 conf: 18.1

Results for CN1CCCN(C(c2ccccc2)c2ccc(Cl)cc2)CC1 (configuration not stated) ?
tim23-1 inh: 27.0; tim10-1 inh: 49.6*; PfHsp90 yeast 2: 6.7; Rce1 inh: inactive; TIM10 inh: 23.7; tim10-1 conf: 34.0*

How did N#CC1(Nc2cccc(Br)c2)C(=O)Nc2ccccc21 (configuration not stated) do in these assays?
tim23-1 inh: 37.2; tim10-1 inh: 41.9*; PfHsp90 yeast 2: 11.8; Rce1 inh: inactive; TIM10 inh: 38.7; tim10-1 conf: 38.0*

What do the screens show for `Cc1occc1C(=O)Nc1ccc(S(N)(=O)=O)cc1`?
tim23-1 inh: -5.1; tim10-1 inh: -25.1; PfHsp90 yeast 2: 2.6; Rce1 inh: inactive; TIM10 inh: -31.1

What do the screens show for `COc1ccc(NC(=O)c2cc(N3C(=O)C4C5CCC(C5)C4C3=O)ccc2Cl)c(OC)c1` (configuration not stated)?
tim23-1 inh: 15.9; tim10-1 inh: 15.5; PfHsp90 yeast 2: 19.8; Rce1 inh: inactive; TIM10 inh: 3.3

How did O=C(NCC1CCCO1)c1nc(Cn2ccc([N+](=O)[O-])n2)no1 (configuration not stated) do in these assays?
tim23-1 inh: 11.7; tim10-1 inh: 13.0; PfHsp90 yeast 2: 2.8; Rce1 inh: inactive; TIM10 inh: 0.0

How did CCc1cc2c(=O)nc3n(c2s1)Cc1ccccc1/C3=C(/O)c1ccc(F)cc1 do in these assays?
tim23-1 inh: 42.6; tim10-1 inh: 44.0*; PfHsp90 yeast 2: -1.7; Rce1 inh: inactive; TIM10 inh: 18.6; tim10-1 conf: 35.0*

What do the screens show for `CCCN(C(=O)c1cc(Cl)nc2ccccc12)c1c(N)n(Cc2ccccc2)c(=O)[nH]c1=O`?
tim23-1 inh: 5.0; tim10-1 inh: -10.4; PfHsp90 yeast 2: -6.2; TIM10 inh: 2.3

Results for Cc1ccc(S(=O)(=O)Oc2ccccc2)cc1 ?
PfHsp90 yeast 2: -1.7

How did CCN(CC)c1ccc(C2NC(=O)c3ccccc3N2)cc1 (configuration not stated) do in these assays?
PfHsp90 yeast 2: 1.4

Results for O=C(CSc1nc2ccccc2[nH]1)N1c2ccccc2Sc2ccccc21 ?
tim23-1 inh: 36.7; tim10-1 inh: 45.5*; PfHsp90 yeast 2: -17.2; Rce1 inh: inactive; TIM10 inh: 26.4; tim10-1 conf: 19.9

Results for O=C(O)CCc1ccc(-c2ccc(Cl)cc2)n1Cc1ccco1 ?
tim23-1 inh: 13.7; tim10-1 inh: 24.1; PfHsp90 yeast 2: 3.6; Rce1 inh: inactive; TIM10 inh: 11.6

How did O=S(=O)(c1cc(Cl)ccc1Br)N1CCCCC1 do in these assays?
tim23-1 inh: 30.6; tim10-1 inh: 43.0*; PfHsp90 yeast 2: -4.1; Rce1 inh: inactive; TIM10 inh: -1.9; tim10-1 conf: 31.6*

How did CN(C)c1ccc(-c2ccc3c(=O)c4ccccc4n(C)c3c2)cn1 do in these assays?
tim23-1 inh: 11.5; tim10-1 inh: 5.6; PfHsp90 yeast 2: -3.3; Rce1 inh: inactive; TIM10 inh: -8.6

How did O=C(CCCNC(=O)c1ccc(Cl)cc1)NCc1ccccc1Cl do in these assays?
tim23-1 inh: -23.7; tim10-1 inh: -28.3; PfHsp90 yeast 2: 13.0; Rce1 inh: inactive; TIM10 inh: -29.5

How did O=C(CCCN1C(=O)C(c2ccccc2)Oc2cccnc21)NCCc1ccc(Cl)cc1 (configuration not stated) do in these assays?
tim23-1 inh: 3.0; tim10-1 inh: 9.2; PfHsp90 yeast 2: -6.6; Rce1 inh: inactive; TIM10 inh: 8.7

What do the screens show for `O=C(Nc1cccc(C(F)(F)F)c1)N(Cc1ccc(Cl)cc1)CC(O)C(F)(F)F` (configuration not stated)?
tim23-1 inh: 43.6; tim10-1 inh: 46.5*; PfHsp90 yeast 2: 48.4; Rce1 inh: inactive; TIM10 inh: 18.1; tim10-1 conf: 26.1

Results for COc1ccc(Br)cc1C(=O)Nc1cccc(C)c1 ?
tim23-1 inh: 3.7; tim10-1 inh: 4.3; PfHsp90 yeast 2: -0.1; Rce1 inh: inactive; TIM10 inh: -11.3

What do the screens show for `Cc1ccc2sc(NC(=O)C3CC3)nc2c1C`?
tim23-1 inh: 41.7; tim10-1 inh: 46.0*; PfHsp90 yeast 2: 32.2; Rce1 inh: inactive; TIM10 inh: 30.8; tim10-1 conf: 3.4

How did Nc1cccc(NP(=O)(c2ccccc2)c2ccccc2)c1 do in these assays?
tim23-1 inh: 17.1; tim10-1 inh: 5.9; PfHsp90 yeast 2: 1.0; Rce1 inh: inactive; TIM10 inh: 0.2

Results for O=C(Nc1cccc(C(F)(F)F)c1)/C(=C/c1ccco1)NC(=O)c1cccs1 ?
tim23-1 inh: 42.7; tim10-1 inh: 32.9; PfHsp90 yeast 2: -4.6; Rce1 inh: inactive; TIM10 inh: 22.2
